# From PubChem BioAssay (NCI)
# About 83,000 compounds went through this panel and 20% of them were active in at least one assay; those are over-represented in the sample as a whole.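 48-hour exposure, single concentration, 96-well plates; percent growth endpoint where 0 means no net growth. Active: below 10.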 A number with no mark means an inactive call. Activity calls are given as the source filed them.
# How the values were obtained:
# Assay in all cases: NCI-60 one-dose screen, 48 h (100 = growth as untreated, 0 = no growth, -100 = all killed)
# Settings in all cases: 10 µM unless noted
# SR leukemia = system: SR leukemia
# RPMI-8226 leukemia = system: RPMI-8226 leukemia
# OVCAR-8 ovarian = system: OVCAR-8 ovarian
# OVCAR-5 ovarian = system: OVCAR-5 ovarian
# OVCAR-4 ovarian = system: OVCAR-4 ovarian
# SK-OV-3 ovarian = system: SK-OV-3 ovarian
# IGROV1 ovarian = system: IGROV1 ovarian
# OVCAR-3 ovarian = system: OVCAR-3 ovarian
# HS 578T breast = system: HS 578T breast
# NCI/ADR-RES ovarian = system: NCI/ADR-RES ovarian
Structure (SMILES),growth (SR leukemia),growth (RPMI-8226 leukemia),growth (OVCAR-8 ovarian),growth (OVCAR-5 ovarian),growth (OVCAR-4 ovarian),growth (SK-OV-3 ovarian),growth (IGROV1 ovarian),growth (OVCAR-3 ovarian),growth (HS 578T breast),growth (NCI/ADR-RES ovarian)
C=C(C)[C@@H]1CC[C@]2(C)[C@H](CC[C@@H]3[C@H]4[C@H]5OC[C@@]4(CCC5(C)C)CC[C@]32C)[C@@]1(C)CCCN,-0.922% (active),1.46% (active),57.8%,50.6%,70.2%,104%,54.3%,76.6%,109%,73.8%
CCOC(=O)N1CCN(CCCCOc2ccc(C(C)(C)CC)cc2)CC1,90.3%,84.4%,103%,106%,93.8%,104%,110%,103%,108%,
COC(=O)c1cc(=O)nc(N/N=C/c2ccc(C)cc2)s1,94.8%,89.9%,105%,101%,96.9%,110%,105%,120%,110%,
Cc1[c-]onc1C.Cc1[c-]onc1C.[Ag].[Ag].[NH-]S(=O)(=O)c1ccc(N=Nc2cc(N=Nc3ccc(S([NH-])(=O)=O)cc3)c3c(NC(=O)C(Cl)Cl)cccc3c2OC(=O)C(Cl)Cl)cc1,81.4%,80.4%,69.1%,125%,93.9%,111%,73%,59.7%,85.2%,
Cn1cc(-c2csc(-c3cn(CCCN4CCCCC4)c4ccc(Br)cc34)n2)c2cccnc21,-48.9% (active),-35.3% (active),-16.4% (active),30.8%,32.3%,75.2%,-20.1% (active),-75.6% (active),60.8%,
OCCNc1nc(Nc2ccc(Cl)c(Cl)c2)nc2ccccc12,3.46% (active),30.7%,37.5%,78.3%,44.8%,62.8%,39.1%,48.2%,53.3%,
COc1ccc(NC(=S)N/N=C/c2ccccc2SSCCC(=O)OC[C@H]2O[C@H](O)[C@H](O)[C@@H](O)[C@@H]2O)cc1,49.6%,91.7%,68.3%,100%,80.4%,73.5%,56.8%,91.3%,91.6%,59.7%
COc1ccc2c3c(c4ccccc4cc13)C(=O)N(CCN(C)CCN)C2=O,-31.8% (active),-45.1% (active),-52.5% (active),-65.9% (active),-79.4% (active),-6.29% (active),-48.4% (active),-62.5% (active),24.8%,
Cc1csc(Nc2nc(-c3cccc(Br)c3)nc(C(Cl)(Cl)Cl)n2)n1,67.7%,35.8%,75.6%,69.9%,76.8%,76.1%,91.9%,14.9%,59.6%,
Nc1ccc(Cl)cn1,113%,101%,101%,101%,97.4%,93.6%,104%,106%,99.7%,98.7%
Cc1cc(N2CCN(C)CC2)nc(N(CCNc2ccnc3cc(Cl)ccc23)Cc2ccco2)n1,-22.1% (active),-3.89% (active),65.8%,73.3%,55.7%,91.5%,18.5%,3.21% (active),68.7%,
COc1ccc(C2C(C#N)=C(N)Oc3c2sc2c(F)cccc32)cc1 (configuration not stated),11.6%,11.8%,25.9%,69.3%,65.7%,20.7%,30.6%,-4.86% (active),42.4%,6.69% (active)
CC1(C)C=CC[C@]2(C)[C@H]3CC[C@@H]4[C@H]5[C@H](C(=O)/C=C/c6cccnc6)CC[C@]5(CO)CC[C@@]4(C)[C@]3(C)CC[C@@H]12,-26.9% (active),-18.5% (active),-11.7% (active),-74.3% (active),-14.5% (active),-46.6% (active),-54.5% (active),-94.6% (active),-42.9% (active),-32.2% (active)
COc1ccc(NC(=O)c2ccoc2COc2ccccc2)cc1,88.4%,91.8%,100%,95.8%,101%,106%,91.2%,109%,99.7%,93%
CCOC(=O)C1OC1(c1ccccc1)c1ccccc1 (configuration not stated),108%,95.6%,99.6%,99.6%,121%,112%,99.6%,106%,114%,105%
Cc1ccncc1C(=O)O,120%,108%,95.5%,94.7%,96%,137%,99.6%,101%,96.5%,96.8%
CCSc1sc(-c2ccc(C)cc2)nc1[P+](c1ccccc1)(c1ccccc1)c1ccccc1,-17.9% (active),-33.9% (active),1.31% (active),18.3%,-4.21% (active),-23.1% (active),-8.55% (active),-12.7% (active),-3.68% (active),-5.4% (active)
Cc1ccc(S(=O)(=O)Nc2ccc(-c3cc(-c4cccc(F)c4)c(C#N)c(=O)[nH]3)cc2)cc1,54.9%,19.4%,80.1%,99.9%,67%,99.7%,73.1%,82.6%,89.7%,90.7%
O=C1CCCC=CC[C@H]2C=C(Cl)C(=O)C2=CC[C@H](CCCCC(F)(F)F)OC(=O)CCCC=CC[C@H]2C=C(Cl)C(=O)C2=CC[C@H](CCCCC(F)(F)F)OC(=O)CCCC=CC[C@H]2C=C(Cl)C(=O)C2=CC[C@H](CCCCC(F)(F)F)O1,11.6% [6.25 µM],4.9% [6.25 µM] (active),8.78% [6.25 µM] (active),140% [6.25 µM],68.7% [6.25 µM],119% [6.25 µM],43.7% [6.25 µM],14.3% [6.25 µM],81.9% [6.25 µM],97.6% [6.25 µM]
Cn1c(=O)c2c(nc(Br)n2CC(=O)Nc2ccc(F)cc2)n(C)c1=O,89.2%,79.1%,103%,103%,120%,102%,107%,114%,100%,102%
CCc1nnc(NC(=O)c2ccoc2COc2ccccc2)s1,26.4%,30.8%,63.8%,84.7%,92.2%,75.9%,53.4%,33.8%,62%,12%
O=C1c2cccc3cccc(c23)C(=O)N1CC#Cc1ccc2c3c(cccc13)C(=O)N(CCN1CCNCC1)C2=O,2.23% (active),8.66% (active),93.9%,92.1%,85.3%,132%,91.4%,106%,106%,102%
COc1cccc(-c2nn(-c3ccccc3)cc2-c2ccnc(NCCCNS(=O)(=O)c3ccccc3)c2)c1,2.99% (active),18.4%,16%,67.2%,39.6%,43%,31.3%,41.3%,37.5%,21.1%
O=Cc1nc2ccccc2[nH]1,83%,96.9%,100%,104%,110%,94.2%,107%,111%,95.4%,106%
O=S(=O)(NCCCNc1cc(-c2cn(-c3ccccc3)nc2-c2cccc(O)c2)ccn1)c1ccc(F)cc1,6.17% (active),21.4%,23.4%,65.5%,35.7%,49%,40.6%,45.8%,24.3%,25.9%
